Reference: ChEMBL document CHEMBL5724796, “Tm Shift (DSF) assay results for EUbOPEN Chemogenomics Library” (2024)
Residues, ends and D or L forms follow the SMILES beside them. *: point of attachment. Boc = CC(C)(C)OC(=O)*

Assays:
Conditions in all cases: Compound concentration 20.0 uM
[1] = target: Tyrosine-protein kinase ABL1 (Homo sapiens) (UniProt P00519)
[2] = target: Bromodomain-containing protein 4 (Homo sapiens) (UniProt O60885)
[3] = target: Cyclin-dependent kinase 2 (Homo sapiens) (UniProt P24941)
[4] = target: Casein kinase I isoform delta (Homo sapiens) (UniProt P48730)
Casein kinase I isoform delta (Homo sapiens), sequence (P48730 whole entry, looked up, canonical isoform): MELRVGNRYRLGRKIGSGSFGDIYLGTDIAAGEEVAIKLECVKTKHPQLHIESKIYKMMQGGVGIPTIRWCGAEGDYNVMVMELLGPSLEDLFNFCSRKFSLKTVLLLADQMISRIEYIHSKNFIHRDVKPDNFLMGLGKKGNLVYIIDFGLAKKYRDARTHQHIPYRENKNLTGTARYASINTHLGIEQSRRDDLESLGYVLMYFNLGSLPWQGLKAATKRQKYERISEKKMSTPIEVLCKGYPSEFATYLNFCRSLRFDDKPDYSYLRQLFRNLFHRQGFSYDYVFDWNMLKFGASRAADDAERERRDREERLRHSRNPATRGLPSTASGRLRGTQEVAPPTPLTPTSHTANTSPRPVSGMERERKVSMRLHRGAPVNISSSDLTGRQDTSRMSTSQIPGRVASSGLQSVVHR

[5] = target: Glycogen synthase kinase-3 beta (Homo sapiens) (UniProt P49841)
Glycogen synthase kinase-3 beta (Homo sapiens), sequence (P49841 whole entry, looked up): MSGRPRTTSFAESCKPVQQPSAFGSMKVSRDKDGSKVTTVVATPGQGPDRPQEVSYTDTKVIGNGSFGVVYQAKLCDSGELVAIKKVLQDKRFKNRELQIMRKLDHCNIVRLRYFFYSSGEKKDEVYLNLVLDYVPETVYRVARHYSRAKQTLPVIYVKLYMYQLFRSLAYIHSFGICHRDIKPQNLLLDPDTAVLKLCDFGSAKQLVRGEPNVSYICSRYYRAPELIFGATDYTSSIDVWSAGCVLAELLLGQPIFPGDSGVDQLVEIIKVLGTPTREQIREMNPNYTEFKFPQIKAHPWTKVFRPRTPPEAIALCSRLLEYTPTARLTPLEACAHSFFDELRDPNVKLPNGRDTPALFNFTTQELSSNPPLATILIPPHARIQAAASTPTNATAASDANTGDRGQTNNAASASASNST

[6] = target: Mitogen-activated protein kinase 1 (Homo sapiens) (UniProt P28482)
Mitogen-activated protein kinase 1 (Homo sapiens), sequence (P28482 whole entry): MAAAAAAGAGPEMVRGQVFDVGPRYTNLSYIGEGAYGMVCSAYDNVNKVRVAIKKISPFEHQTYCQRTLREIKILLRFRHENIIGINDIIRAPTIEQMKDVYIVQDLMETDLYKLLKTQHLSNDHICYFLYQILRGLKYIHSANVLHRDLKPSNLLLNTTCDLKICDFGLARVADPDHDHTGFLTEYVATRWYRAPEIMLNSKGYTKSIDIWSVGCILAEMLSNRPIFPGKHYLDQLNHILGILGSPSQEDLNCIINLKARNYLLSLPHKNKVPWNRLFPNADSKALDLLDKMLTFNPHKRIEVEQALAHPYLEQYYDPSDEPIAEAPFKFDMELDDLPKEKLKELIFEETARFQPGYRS

[7] = target: T1, Aurora kinase A (Homo sapiens) (UniProt O14965)
T1 sequence (whole entry): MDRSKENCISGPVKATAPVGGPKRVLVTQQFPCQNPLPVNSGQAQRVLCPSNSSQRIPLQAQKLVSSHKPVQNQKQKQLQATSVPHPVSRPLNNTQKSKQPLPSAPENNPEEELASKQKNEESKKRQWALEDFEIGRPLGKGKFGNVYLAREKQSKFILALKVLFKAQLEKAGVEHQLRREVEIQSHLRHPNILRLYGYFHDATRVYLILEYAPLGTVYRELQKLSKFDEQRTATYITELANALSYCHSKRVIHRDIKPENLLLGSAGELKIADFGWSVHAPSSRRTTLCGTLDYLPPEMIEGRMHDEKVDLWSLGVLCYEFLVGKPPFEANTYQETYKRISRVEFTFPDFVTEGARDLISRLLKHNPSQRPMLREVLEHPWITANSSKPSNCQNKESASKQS

[8] = target: T2, Transcription intermediary factor 1-alpha (Homo sapiens) (UniProt O15164)
T2 sequence (whole entry): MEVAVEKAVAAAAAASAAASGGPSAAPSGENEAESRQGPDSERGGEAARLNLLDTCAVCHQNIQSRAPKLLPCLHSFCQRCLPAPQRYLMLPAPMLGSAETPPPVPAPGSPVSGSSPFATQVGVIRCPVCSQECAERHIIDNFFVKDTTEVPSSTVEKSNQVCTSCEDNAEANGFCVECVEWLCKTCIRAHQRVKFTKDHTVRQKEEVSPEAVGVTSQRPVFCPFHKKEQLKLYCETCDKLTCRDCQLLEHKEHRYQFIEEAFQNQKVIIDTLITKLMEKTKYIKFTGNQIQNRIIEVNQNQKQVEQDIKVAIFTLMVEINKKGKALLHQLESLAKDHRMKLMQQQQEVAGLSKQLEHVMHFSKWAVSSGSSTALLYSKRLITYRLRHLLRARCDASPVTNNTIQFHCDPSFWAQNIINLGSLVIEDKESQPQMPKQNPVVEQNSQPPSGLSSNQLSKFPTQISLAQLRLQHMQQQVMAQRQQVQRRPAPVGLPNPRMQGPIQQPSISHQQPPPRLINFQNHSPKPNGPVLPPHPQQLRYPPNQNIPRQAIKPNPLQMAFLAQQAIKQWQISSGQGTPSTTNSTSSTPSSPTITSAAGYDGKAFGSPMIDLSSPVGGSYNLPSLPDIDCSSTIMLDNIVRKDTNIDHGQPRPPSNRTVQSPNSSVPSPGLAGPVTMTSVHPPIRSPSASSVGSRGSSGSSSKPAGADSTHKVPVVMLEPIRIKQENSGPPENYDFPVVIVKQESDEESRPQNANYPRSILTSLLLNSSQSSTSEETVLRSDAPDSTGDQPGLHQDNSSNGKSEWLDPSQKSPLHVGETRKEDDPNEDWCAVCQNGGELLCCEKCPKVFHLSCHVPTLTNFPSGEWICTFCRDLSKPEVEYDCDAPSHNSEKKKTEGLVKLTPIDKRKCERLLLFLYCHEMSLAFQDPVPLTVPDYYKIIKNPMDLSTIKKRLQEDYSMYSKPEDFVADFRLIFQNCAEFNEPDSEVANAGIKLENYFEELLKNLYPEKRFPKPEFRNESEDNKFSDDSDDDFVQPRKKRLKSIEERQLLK

Tyrosine-protein kinase ABL1 (Homo sapiens), sequence (P00519 whole entry): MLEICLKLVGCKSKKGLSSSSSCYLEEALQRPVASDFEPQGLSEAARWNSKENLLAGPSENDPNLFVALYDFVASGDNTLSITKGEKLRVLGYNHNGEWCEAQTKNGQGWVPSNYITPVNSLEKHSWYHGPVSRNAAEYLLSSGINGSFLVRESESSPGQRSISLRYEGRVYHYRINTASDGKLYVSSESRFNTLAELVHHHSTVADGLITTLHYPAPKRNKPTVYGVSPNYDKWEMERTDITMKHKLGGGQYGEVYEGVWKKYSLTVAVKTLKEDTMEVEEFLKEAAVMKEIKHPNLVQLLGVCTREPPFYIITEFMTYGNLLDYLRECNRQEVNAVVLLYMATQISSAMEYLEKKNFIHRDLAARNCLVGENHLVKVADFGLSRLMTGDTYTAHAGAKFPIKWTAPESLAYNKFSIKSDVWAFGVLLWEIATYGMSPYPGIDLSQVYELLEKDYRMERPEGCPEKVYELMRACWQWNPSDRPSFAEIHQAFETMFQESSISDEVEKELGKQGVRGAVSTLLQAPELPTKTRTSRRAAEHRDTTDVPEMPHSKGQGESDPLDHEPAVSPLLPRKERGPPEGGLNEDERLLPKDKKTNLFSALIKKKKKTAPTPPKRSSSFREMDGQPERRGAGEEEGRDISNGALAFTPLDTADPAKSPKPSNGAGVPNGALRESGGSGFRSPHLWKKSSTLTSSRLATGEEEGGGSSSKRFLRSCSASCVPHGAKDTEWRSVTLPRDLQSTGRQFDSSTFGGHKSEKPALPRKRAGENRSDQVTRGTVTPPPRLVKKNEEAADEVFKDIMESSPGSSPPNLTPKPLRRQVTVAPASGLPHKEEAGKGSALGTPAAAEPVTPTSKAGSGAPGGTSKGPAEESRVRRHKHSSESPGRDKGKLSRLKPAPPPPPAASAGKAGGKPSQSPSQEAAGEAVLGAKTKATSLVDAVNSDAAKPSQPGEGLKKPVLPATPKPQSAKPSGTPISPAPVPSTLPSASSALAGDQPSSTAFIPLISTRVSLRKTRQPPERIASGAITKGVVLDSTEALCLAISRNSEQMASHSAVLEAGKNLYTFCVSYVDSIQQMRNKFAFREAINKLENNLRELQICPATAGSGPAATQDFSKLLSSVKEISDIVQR

Row | SMILES | ΔTm [1] [°C] | ΔTm [2] [°C] | ΔTm [3] [°C] | ΔTm [4] [°C] | ΔTm [5] [°C] | ΔTm [6] [°C] | ΔTm [7] [°C] | ΔTm [8] [°C] | ΔTm ([1]; Protein concentration 2.0 uM) [°C]
1 | COc1cc(-c2cn(C)c(=O)c3cnccc23)cc(OC)c1CN(C)C | 0.4 | -1.71 | 0.82 | -0.03 | 0.26 | 0.18 | -1.01 | 0.87 | –
2 | COc1ccc2nc3[nH]nc(C)c3c(NCCOCCO)c2c1 | 0.63 | -1.31 | 0.26 | 0.76 | 2.8 | -0.01 | 0.31 | -0.59 | –
3 | CCC[C@@H]1CNCc2c1[nH]c(=O)c(C#N)c2N1CCC2(CC1)CC2 | 0.32 | -1.86 | 0.24 | 0.29 | 0.07 | -0.21 | -0.58 | -0.85 | –
4 | CCNC(=O)/C=C/c1cccc(Br)c1 | 0.39 | -0.78 | 0.01 | -0.27 | -0.4 | -0.04 | -2.22 | -0.12 | –
5 | CN1CC(=O)N2[C@H](c3ccc4c(c3)OCO4)c3[nH]c4ccccc4c3C[C@@H]2C1=O | 0.48 | -3.03 | -0.06 | 0.06 | -0.13 | 0.16 | -2.46 | -0.6 | –
6 | CCCc1nc(C)c2c(=O)nc(-c3cc(S(=O)(=O)N4CCN(CC)CC4)ccc3OCC)[nH]n12 | 0.09 | 1.95 | 1 | 0.05 | -1.14 | 0.18 | -2.18 | 1.86 | –
7 | Cc1c(CN2CCC(Nc3ncnc4sc(CC(F)(F)F)cc34)CC2)ccc2[nH]c(C#N)cc12 | -0.58 | 0.25 | -0.04 | 1.22 | -1.43 | -1.41 | -7.15 | 0.71 | –
8 | N=C(N)SCc1ccc(CN2C(=O)C(=O)c3cc(Br)cc(Br)c32)cc1 | -4.26 | -11.4 | 0 | -2.52 | -2.8 | -1.76 | -5.55 | 0 | –
9 | C[C@]1(c2nc3c(C(N)=O)cccc3[nH]2)CCCN1 | 0.02 | -2.57 | -0.1 | 0.16 | -0.63 | -0.01 | -1.66 | 1.28 | –
10 | CC(C)[C@H](NC(=O)[C@H](CCC(=O)O)NC(=O)[C@H](C)NC(=O)OC(C)(C)C)C(=O)N[C@H](C=O)CC(=O)O (Boc-AEVD-aldehyde) | 0.28 | -2.26 | -0.28 | -0.09 | -1.03 | -0.49 | -1.35 | -0.84 | –
11 | CC(=O)N1CCC(c2ccc(C(=O)NC(=N)N)cc2C(F)(F)F)CC1 | 0.12 | 0.39 | 0.7 | -0.02 | -0.96 | 0.47 | -0.69 | 1.39 | –
12 | CC[C@H](C)[C@H](NC(C)=O)C(=O)N[C@@H](CCC(=O)O)C(=O)N[C@H](C(=O)N[C@H](C=O)CC(=O)O)[C@@H](C)O (Ac-IETD-aldehyde) | 0.22 | -2.51 | -0.65 | 0.05 | -1.72 | -0.3 | -1.5 | -1.13 | –
13 | Cn1c(=O)cc(N2CCC[C@@H](N)C2)n(Cc2ccccc2C#N)c1=O | 0.31 | 2.27 | 1.07 | -0.43 | 0.02 | 0.02 | -1.58 | 0.69 | –
14 | CC(C)Cn1c(=O)n(C)c(=O)c2c(C(=O)N3CC[C@@H](O)C3)c(Cc3ccnc4ccccc34)sc21 | -0.39 | 2.2 | 0.16 | 0.09 | -1.09 | 0.11 | -0.87 | 2.02 | –
15 | Cc1ncc(Cl)cc1NCc1ccc(C(=O)N[C@@H](CC2CCCC2)C(=O)NC2CC2)s1 | – | -3.44 | -0.15 | -0.05 | 10.5 | -3.12 | 7.63 | 2.21 | 2
16 | CC1(C)c2cccc(C(=O)NO)c2CN1c1cnc(C(F)(F)F)cn1 | 0.41 | -2.93 | -2.1 | 0.64 | 0 | 0 | -2.98 | -1.07 | –
17 | C[C@@H]1OC(=O)NN=C1c1ccc(-c2ccc(F)cc2)c(C(F)(F)F)c1 | -1.46 | -3.44 | -0.76 | -0.33 | -7.28 | -0.02 | -7.3 | -0.48 | –
18 | N[C@@H](CCCCB(O)O)C(=O)O | 0.06 | 1.28 | 0.26 | -0.26 | -0.55 | 0.18 | -0.4 | -0.41 | –
19 | CCCSc1nc(N[C@@H]2C[C@H]2c2ccc(F)c(F)c2)c2nnn([C@@H]3C[C@H](OCCO)[C@@H](O)[C@H]3O)c2n1 | 0.97 | -3.15 | -0.32 | -0.02 | -1.82 | 0.5 | -2.27 | 0.03 | –
20 | Cc1cc(-c2ccccc2)cc(C(=O)NNS(=O)(=O)c2ccccc2)c1F | 0.58 | -6.22 | -3.62 | 0.42 | -3.1 | 0 | -4.21 | -1.85 | –
